# Data taken from PubChem BioAssay (EPA / NIEHS).
# Values joined by “and” are separate entries in the source; they are usually repeats but may differ in a detail not shown here. Equal values may be shown once. Records with an inconclusive call do not appear. The source holds several records for some structures; these can differ, active in one and inactive in another. Active and inactive are the calls of the source. How the source made its calls, unless noted: active means hit-call score of the fitted dose curve at least 0.9, where 1 is the maximum; inconclusive means response in the unintended direction; inactive means score below 0.9.
# Legend:
# [1] = target: human Peripheral-type Benzodiazepine Receptor (PBR), TSPO (gene 706) (UniProt P30536); experiment: NVS_MP_hPBR: NovaScreen (NVS) Membrane Protein Assay for human Peripheral-type Benzodiazepine Receptor (PBR) (AID 2283331);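 further: hits reduce radioligand binding relative to DMSO baseline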
# Chain of human Peripheral-type Benzodiazepine Receptor (PBR), TSPO (gene 706) (P30536 whole entry, looked up): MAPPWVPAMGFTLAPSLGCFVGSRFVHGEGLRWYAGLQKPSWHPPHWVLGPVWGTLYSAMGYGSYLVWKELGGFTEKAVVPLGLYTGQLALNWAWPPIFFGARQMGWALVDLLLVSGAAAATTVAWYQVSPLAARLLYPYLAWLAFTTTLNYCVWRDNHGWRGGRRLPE
# Summary of the method: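 Human colonic cell membranes were incubated with test chemical for 1 hour; radioligand binding was measured by filter-based scintillation counting. Primary screen ran in duplicate at 25 uM, with actives followed in concentration series; loss of signal versus DMSO baseline.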
# [2] = target: rat Peripheral-type Benzodiazepine Receptor (PBR), Tspo (gene 24230) (UniProt P16257); experiment: NVS_MP_rPBR: NovaScreen (NVS) Membrane Protein Assay for rat Peripheral-type Benzodiazepine Receptor (PBR) (AID 2283335)
# Chain of rat Peripheral-type Benzodiazepine Receptor (PBR), Tspo (gene 24230) (P16257 whole entry, looked up): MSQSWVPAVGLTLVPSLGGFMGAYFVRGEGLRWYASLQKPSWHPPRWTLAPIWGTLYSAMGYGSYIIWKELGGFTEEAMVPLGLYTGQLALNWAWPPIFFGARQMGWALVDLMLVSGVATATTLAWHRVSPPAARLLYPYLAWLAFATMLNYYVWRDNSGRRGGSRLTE
# Summary of the method: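 Radioligand displacement, rat kidney membrane prep, 1 h exposure, filter-based scintillation read; DMSO baseline, loss-of-signal scored. Primary screen at 25 uM in duplicate, actives followed up in concentration series.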
# [3] = target: rat Gamma-Aminobutyric Acid Type A Receptor, Non-Selective (GABAR-NonSelective), Gabra1 (gene 29705) (UniProt P62813); experiment: NVS_LGIC_rGABAR_NonSelective: NovaScreen (NVS) Ligand-Gated Ion Channel Assay for rat Gamma-Aminobutyric Acid Type A Receptor, Non-Selective (GABAR-NonSelective) (AID 2283326)
# Chain of rat Gamma-Aminobutyric Acid Type A Receptor, Non-Selective (GABAR-NonSelective), Gabra1 (gene 29705) (P62813 whole entry, looked up): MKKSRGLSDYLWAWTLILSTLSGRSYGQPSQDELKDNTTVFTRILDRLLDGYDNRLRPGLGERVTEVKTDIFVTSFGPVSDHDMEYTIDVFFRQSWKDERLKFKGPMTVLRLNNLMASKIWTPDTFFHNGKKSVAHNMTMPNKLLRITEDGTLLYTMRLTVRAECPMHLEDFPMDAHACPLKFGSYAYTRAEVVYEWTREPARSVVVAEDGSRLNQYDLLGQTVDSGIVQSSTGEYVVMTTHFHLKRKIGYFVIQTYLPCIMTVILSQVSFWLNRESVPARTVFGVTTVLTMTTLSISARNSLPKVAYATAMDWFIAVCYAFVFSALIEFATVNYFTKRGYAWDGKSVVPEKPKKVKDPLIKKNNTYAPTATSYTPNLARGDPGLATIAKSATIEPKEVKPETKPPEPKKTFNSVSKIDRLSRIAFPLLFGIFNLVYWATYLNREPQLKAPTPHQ
# Summary of the method: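 Radioligand displacement on rat whole-brain extract, 1 h, filter scintillation readout; signal loss fitted versus DMSO. Primary screen in duplicate at 25 uM; hits (e.g. ≥30% inhibition) retested in concentration-response up to 50 uM.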
# [4] = target: rat Thyrotropin Releasing Hormone Receptor (TRH), Trhr (gene 25570) (UniProt Q01717); experiment: NVS_GPCR_rTRH: NovaScreen (NVS) G Protein-Coupled Receptor Assay for rat Thyrotropin Releasing Hormone Receptor (TRH) (AID 2283329);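 further: hit means lower bound tracer signal versus DMSO baseline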
# Chain of rat Thyrotropin Releasing Hormone Receptor (TRH), Trhr (gene 25570) (Q01717 whole entry, looked up): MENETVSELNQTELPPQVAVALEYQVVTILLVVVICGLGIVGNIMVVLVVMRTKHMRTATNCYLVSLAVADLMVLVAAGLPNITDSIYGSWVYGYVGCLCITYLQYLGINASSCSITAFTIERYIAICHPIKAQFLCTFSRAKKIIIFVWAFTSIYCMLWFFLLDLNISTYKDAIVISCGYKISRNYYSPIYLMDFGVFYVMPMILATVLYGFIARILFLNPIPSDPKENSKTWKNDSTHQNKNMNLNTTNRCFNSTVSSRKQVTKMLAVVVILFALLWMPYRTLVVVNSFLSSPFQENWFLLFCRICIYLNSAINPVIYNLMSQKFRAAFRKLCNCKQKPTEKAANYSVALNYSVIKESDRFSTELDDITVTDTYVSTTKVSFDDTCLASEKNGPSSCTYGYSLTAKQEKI
# Experimental: NVS_GPCR_rTRH is a biochemical, single-readout assay that uses extracted gene-proteins from Rat forebrain membranes in a tissue-based cell-free assay. Measurements were taken 4 hours after chemical dosing in a 48-well plate.NVS_GPCR_rTRH is one of one assay component(s) measured or calculated from the NVS_GPCR_rTRH assay. It is designed to make measurements of radioligand binding, a form of binding reporter, as detected with scintillation counting signals by Filter-based radiodetection technology.Data from the assay component NVS_GPCR_rTRH was analyzed into 1 assay endpoint. This assay endpoint, NVS_GPCR_rTRH, was analyzed in the positive analysis fitting direction relative to DMSO as the negative control and baseline of activity. Using a type of binding reporter, loss-of-signal activity can be used to understand changes in the binding as they relate to the gene Trhr. Furthermore, this assay endpoint can be referred to as a primary readout, because the performed assay has only produced 1 assay endpoint. To generalize the intended target to other relatable targets, this assay endpoint is annotated to the gpcr intended target family, where the subfamily is rhodopsin-like receptor.
# Binding assays used specific radioligands (tritiated, iodinated) with non-radioactive competitive displacement ligands in agonist or antagonist protocols (as indicated) and various reference compounds and inhibitors to titrate specific binding to receptors and transporters. Most enzyme assays (CYPs, kinases, phosphatases, proteases, HDACs) used recombinant protein and specific substrates (fluorescence mostly, some colorimetric and radioactive) and inhibitors, followed by a biochemical separation of substrate and product. All assays for the biochemical HTS were initially run in duplicate at a single concentration (10 uM for CYP450 assays and 25 uM for all others). […] Each assay was run with positive and negative controls, and concurrent controls on every plate. The follow-up (secondary) screen tested active chemical-pairs in concentration series, as well as a few additional assays not tested in the primary screen, some selected negative inactives, and several cases re-run in the concentration series for confirmatory purposes.
# [5] = target: Voltage-gated inwardly rectifying potassium channel KCNH2 (Homo sapiens) (UniProt Q12809); experiment: NVS_IC_hKhERGCh: NovaScreen (NVS) Ion Channel Assay for human Potassium Channel ERG (KhERGCh) (AID 2283333)
# Chain of Voltage-gated inwardly rectifying potassium channel KCNH2 (Homo sapiens) (Q12809 whole entry, looked up): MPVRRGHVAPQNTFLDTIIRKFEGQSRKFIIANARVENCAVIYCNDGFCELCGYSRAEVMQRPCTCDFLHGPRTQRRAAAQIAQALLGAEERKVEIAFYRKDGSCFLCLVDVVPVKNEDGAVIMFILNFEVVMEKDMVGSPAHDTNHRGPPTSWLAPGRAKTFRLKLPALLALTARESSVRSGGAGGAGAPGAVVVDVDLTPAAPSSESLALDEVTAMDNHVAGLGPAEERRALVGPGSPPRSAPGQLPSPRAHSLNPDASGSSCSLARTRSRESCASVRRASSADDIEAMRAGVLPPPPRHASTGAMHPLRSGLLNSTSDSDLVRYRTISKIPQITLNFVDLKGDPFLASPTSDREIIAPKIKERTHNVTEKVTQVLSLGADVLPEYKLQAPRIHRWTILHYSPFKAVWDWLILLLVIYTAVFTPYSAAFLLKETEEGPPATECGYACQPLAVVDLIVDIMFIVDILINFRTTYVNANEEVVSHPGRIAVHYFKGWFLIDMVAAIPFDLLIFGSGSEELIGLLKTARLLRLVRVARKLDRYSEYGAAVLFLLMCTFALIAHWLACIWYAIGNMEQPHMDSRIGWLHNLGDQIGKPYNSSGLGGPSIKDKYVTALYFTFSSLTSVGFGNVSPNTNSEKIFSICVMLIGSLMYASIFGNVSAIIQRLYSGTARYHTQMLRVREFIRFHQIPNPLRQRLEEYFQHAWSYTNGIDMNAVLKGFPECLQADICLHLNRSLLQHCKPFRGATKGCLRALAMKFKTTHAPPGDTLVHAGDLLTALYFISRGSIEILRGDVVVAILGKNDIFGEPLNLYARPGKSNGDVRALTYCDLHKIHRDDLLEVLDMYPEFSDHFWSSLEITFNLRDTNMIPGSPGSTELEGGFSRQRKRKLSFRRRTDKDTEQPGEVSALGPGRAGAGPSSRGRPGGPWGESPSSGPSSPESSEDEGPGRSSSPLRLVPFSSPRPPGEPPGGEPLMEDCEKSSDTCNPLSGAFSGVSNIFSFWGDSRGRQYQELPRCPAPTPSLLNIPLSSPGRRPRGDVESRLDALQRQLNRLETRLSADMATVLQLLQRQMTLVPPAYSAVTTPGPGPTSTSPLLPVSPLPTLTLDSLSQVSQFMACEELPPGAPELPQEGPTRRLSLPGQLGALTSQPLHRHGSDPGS
# Summary of the method: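 Cell-free radioligand competition binding on hERG protein extracted from CHO cells, read by filter-based scintillation counting 0.75 h after dosing. Primary screen at 25 uM in duplicate, actives followed in concentration series. Signal loss fitted versus DMSO.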
# [6] = target: rat Oxytocin Receptor (OXT), Oxtr (gene 25342) (UniProt P70536); experiment: NVS_GPCR_rOXT: NovaScreen (NVS) G Protein-Coupled Receptor Assay for rat Oxytocin Receptor (OXT) (AID 2283330)
# Chain of rat Oxytocin Receptor (OXT), Oxtr (gene 25342) (P70536 whole entry, looked up): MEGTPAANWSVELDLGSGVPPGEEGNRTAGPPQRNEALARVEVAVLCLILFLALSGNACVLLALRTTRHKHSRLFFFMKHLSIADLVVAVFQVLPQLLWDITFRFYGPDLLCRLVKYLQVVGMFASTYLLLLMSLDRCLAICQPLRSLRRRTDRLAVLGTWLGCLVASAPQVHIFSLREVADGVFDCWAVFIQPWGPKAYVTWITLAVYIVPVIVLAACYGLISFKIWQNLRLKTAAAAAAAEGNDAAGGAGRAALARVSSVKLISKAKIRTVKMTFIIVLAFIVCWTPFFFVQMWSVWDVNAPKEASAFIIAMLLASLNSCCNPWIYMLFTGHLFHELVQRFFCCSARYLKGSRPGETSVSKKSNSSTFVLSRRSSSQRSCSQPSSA
# Experimental: (§1) NVS_GPCR_rOXT is a biochemical, single-readout assay that uses extracted gene-proteins from Rat uterine membranes in a tissue-based cell-free assay. Measurements were taken 1 hour after chemical dosing in a 48-well plate.NVS_GPCR_rOXT is one of one assay component(s) measured or calculated from the NVS_GPCR_rOXT assay. It is designed to make measurements of radioligand binding, a form of binding reporter, as detected with scintillation counting signals by Filter-based radiodetection technology.Data from the assay component NVS_GPCR_rOXT was analyzed into 1 assay endpoint. This assay endpoint, NVS_GPCR_rOXT, was analyzed in the positive analysis fitting direction relative to DMSO as the negative control and baseline of activity. […] Furthermore, this assay endpoint can be referred to as a primary readout, because the performed assay has only produced 1 assay endpoint. […]
# (§2) Binding assays used specific radioligands (tritiated, iodinated) with non-radioactive competitive displacement ligands in agonist or antagonist protocols (as indicated) and various reference compounds and inhibitors to titrate specific binding to receptors and transporters. Most enzyme assays (CYPs, kinases, phosphatases, proteases, HDACs) used recombinant protein and specific substrates (fluorescence mostly, some colorimetric and radioactive) and inhibitors, followed by a biochemical separation of substrate and product. […]
# [7] = target: rat Glutamate, NMDA Agonist Site (GluNMDA), Grin1 (gene 24408) (UniProt P35439); experiment: NVS_LGIC_rGluNMDA_Agonist: NovaScreen (NVS) Ligand-Gated Ion Channel Assay for rat Glutamate, NMDA Agonist Site (GluNMDA) (AID 2283327)
# Summary of the method: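 Rat forebrain membranes, radioligand binding in the agonist-site protocol; 1 h after dosing; filter-based scintillation counting. Single-concentration duplicate screen at 25 uM, then concentration-response up to 50 uM for actives; gain-of-signal vs DMSO.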
# [8] = target: Glutamate receptor ionotropic, kainate 1 (Rattus norvegicus) (UniProt P22756); experiment: NVS_IC_rKAR: NovaScreen (NVS) Ion Channel Assay for rat Kainic Acid Receptors (KAR) (AID 2283334; active means hit-call score of the fitted dose curve at least 0.9, where 1 is the maximum; inactive means score below 0.9)
# Chain of Glutamate receptor ionotropic, kainate 1 (Rattus norvegicus) (P22756 whole entry, looked up): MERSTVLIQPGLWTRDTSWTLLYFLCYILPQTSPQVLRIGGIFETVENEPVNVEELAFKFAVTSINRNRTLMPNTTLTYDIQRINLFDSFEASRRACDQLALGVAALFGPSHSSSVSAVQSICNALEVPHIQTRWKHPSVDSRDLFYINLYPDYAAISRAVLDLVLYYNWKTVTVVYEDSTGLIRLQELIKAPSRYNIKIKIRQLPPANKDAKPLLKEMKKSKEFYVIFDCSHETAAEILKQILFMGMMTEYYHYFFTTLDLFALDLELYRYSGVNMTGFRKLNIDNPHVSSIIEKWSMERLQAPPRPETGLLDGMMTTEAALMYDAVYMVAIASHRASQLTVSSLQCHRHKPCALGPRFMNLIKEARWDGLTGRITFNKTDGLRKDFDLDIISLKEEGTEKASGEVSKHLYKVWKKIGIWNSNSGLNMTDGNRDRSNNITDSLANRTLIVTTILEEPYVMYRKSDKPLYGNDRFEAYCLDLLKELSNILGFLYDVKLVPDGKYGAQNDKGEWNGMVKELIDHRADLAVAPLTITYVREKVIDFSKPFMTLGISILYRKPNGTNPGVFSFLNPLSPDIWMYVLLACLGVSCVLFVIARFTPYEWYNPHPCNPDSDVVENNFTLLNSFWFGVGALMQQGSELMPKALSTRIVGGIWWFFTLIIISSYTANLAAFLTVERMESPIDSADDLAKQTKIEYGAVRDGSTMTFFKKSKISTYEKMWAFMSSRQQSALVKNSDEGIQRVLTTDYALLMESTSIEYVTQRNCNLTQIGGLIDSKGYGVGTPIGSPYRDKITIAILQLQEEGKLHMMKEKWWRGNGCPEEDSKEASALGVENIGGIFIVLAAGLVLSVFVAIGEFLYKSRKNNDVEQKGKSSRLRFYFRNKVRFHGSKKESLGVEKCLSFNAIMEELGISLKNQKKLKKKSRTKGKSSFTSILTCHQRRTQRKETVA
# Summary of the method: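 Radioligand displacement binding using rat forebrain membranes, 1 h incubation, filter-based scintillation counting. Screened in duplicate at 25 uM, with actives retested in concentration-response up to 50 uM; fitted against DMSO.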
# [9] = target: Small conductance calcium-activated potassium channel protein 1 (Rattus norvegicus) (UniProt P70606); experiment: NVS_IC_rKCaCh: NovaScreen (NVS) Ion Channel Assay for rat Potassium Channel, Ca2+ Act., VI (KCaCh) (AID 2283336)
# Experimental: as §1, with “NVS_IC_rKCaCh” for “NVS_GPCR_rOXT”, “forebrain” for “uterine”, “96-well plate.NVS_IC_rKCaCh” for “48-well plate.NVS_GPCR_rOXT”, “NVS_IC_rKCaCh,” for “NVS_GPCR_rOXT,”
# as §2
# [10] = target: human Androgen Receptor (AR), AR (gene 367) (UniProt P10275); experiment: NVS_NR_hAR: NovaScreen (NVS) Nuclear Receptor Binding Assay for human Androgen Receptor (AR) (AID 2283332)
# Chain of human Androgen Receptor (AR), AR (gene 367) (P10275 whole entry, looked up): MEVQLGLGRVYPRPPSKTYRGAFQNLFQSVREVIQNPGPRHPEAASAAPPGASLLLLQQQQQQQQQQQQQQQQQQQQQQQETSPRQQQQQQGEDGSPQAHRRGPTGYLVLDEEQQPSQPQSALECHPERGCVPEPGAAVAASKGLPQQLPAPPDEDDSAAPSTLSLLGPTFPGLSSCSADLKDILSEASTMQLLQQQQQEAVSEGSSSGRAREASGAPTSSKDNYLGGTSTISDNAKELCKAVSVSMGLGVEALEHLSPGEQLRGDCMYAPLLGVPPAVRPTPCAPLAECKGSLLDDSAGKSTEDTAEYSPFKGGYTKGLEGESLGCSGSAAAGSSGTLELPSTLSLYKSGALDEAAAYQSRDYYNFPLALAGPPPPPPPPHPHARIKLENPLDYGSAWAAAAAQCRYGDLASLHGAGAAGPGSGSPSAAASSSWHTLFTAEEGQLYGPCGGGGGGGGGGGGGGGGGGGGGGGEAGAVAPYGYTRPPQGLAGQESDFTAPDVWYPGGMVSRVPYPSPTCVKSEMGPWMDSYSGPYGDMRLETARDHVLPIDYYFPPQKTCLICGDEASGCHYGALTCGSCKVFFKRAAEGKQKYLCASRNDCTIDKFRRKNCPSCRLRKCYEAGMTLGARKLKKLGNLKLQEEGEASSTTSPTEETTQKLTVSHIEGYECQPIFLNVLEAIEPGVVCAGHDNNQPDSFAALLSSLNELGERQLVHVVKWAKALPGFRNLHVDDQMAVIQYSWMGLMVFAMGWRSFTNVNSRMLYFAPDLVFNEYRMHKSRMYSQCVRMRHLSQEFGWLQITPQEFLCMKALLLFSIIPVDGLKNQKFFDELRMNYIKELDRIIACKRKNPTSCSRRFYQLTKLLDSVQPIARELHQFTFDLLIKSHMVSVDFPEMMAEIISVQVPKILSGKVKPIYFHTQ
# Summary of the method: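 Actives from a duplicate 25 uM single-point screen went on to concentration series. Read-out after 20 h was scintillation counting of displaced radioligand in LnCAP extract, with DMSO as baseline.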
compound,measurement,setting,value
CCOP(=S)(OCC)SCn1c(=O)oc2cc(Cl)ccc21,AC50,[1],2.65 µM (active)
same,AC50,[2],4.01 µM (active)
O=C(O)COc1nc(Cl)c(Cl)cc1Cl,outcome,[1],inactive
same,AC50,[2],14.6 µM (active)
C=CCC1=C(C)[C@@H](OC(=O)[C@@H]2[C@@H](C=C(C)C)C2(C)C)CC1=O,outcome,[3],inactive
same,AC50,[1],25 µM (active)
same,AC50,[2],37.7 µM (active)
CN(C)C(=S)SSC(=S)N(C)C,outcome,[3],inactive
same,AC50,[2],11 µM (active)
OC(c1ccc(Cl)cc1)(c1cncnc1)c1ccccc1Cl (stereo not drawn),outcome,[4],inactive
same,outcome,[1],inactive
same,outcome,[5],inactive
same,AC50,[2],4.89 µM (active)
COC(=O)c1ccccc1C(=O)OC,outcome,[1],inactive
COP(N)(=O)SC (stereo not drawn),outcome,[1],inactive
C=CC1(C)OC(=O)N(c2cc(Cl)cc(Cl)c2)C1=O (stereo not drawn),outcome,[6],inactive
same,outcome,[1],inactive
same,AC50,[2],2.19 µM (active) and 1.01 µM (active) and 693 nM (active)
same,outcome,[2],inactive
COC(=O)N(OC)c1ccccc1COc1ccn(-c2ccc(Cl)cc2)n1,AC50,[1],0.105 µM (active)
same,AC50,[2],0.26 µM (active)
COP(=S)(OC)Oc1nc(Cl)c(Cl)cc1Cl,AC50,[1],17.9 µM (active)
same,AC50,[2],7 µM (active)
CC1=C(C(=O)Nc2ccccc2)SCCO1,AC50,[1],20.5 µM (active)
same,AC50,[2],12.3 µM (active)
CCCCC(CC)COC(=O)c1ccccc1C(=O)OCC(CC)CCCC (stereo not drawn),outcome,[7],inactive
same,AC50,[1],8.75 µM (active)
same,AC50,[2],15.6 µM (active)
COc1cnc(OC)n2nc(NS(=O)(=O)c3c(OCC(F)F)cccc3C(F)(F)F)nc12,outcome,[8],inactive
CNC(=O)ON=CC(C)(C)SC,outcome,[1],inactive
COc1nc(C)nc(NC(=O)NS(=O)(=O)c2ccccc2CCC(F)(F)F)n1,outcome,[7],inactive
Oc1ccccc1-c1ccccc1,outcome,[4],inactive
same,outcome,[1],inactive
same,outcome,[2],inactive
C#CCOS(=O)OC1CCCCC1Oc1ccc(C(C)(C)C)cc1 (stereo not drawn),AC50,[1],18.2 µM (active)
same,AC50,[2],14.5 µM (active)
CON(C)C(=O)Nc1ccc(Cl)c(Cl)c1,AC50,[1],11.9 µM (active) [middle of 4 runs]
same,AC50,[2],4.62 µM (active) [middle of 4 runs]
same,outcome,[9],inactive
O=C(Nc1ccccc1)Nc1ccnc(Cl)c1,outcome,[1],inactive
same,AC50,[10],5.13 µM (active)
same,AC50,[5],9.2 µM (active)
same,AC50,[2],15.6 µM (active)
N#Cc1nn(-c2c(Cl)cc(C(F)(F)F)cc2Cl)c(N)c1S(=O)C(F)(F)F (stereo not drawn),outcome,[4],inactive
CC1COC(Cn2cncn2)(c2ccc(Oc3ccc(Cl)cc3)cc2Cl)O1 (stereo not drawn),outcome,[1],inactive
same,outcome,[2],inactive
Cc1ccc(-c2c(Cl)nc(C#N)n2S(=O)(=O)N(C)C)cc1,outcome,[1],inactive
same,outcome,[2],inactive
CCOC(=O)CC(SP(=S)(OC)OC)C(=O)OCC (stereo not drawn),AC50,[1],2.17 µM (active)
same,AC50,[10],25 µM (active)
same,AC50,[2],10.5 µM (active)
CCCCNC(=O)OCC#CI,AC50,[1],38.2 µM (active) and 41.3 µM (active)
same,AC50,[2],12.8 µM (active) and 10.7 µM (active)
CO/C=C(/C(=O)OC)c1ccccc1Oc1cc(Oc2ccccc2C#N)ncn1,outcome,[8],inactive
same,AC50,[2],3.17 µM (active) [middle of 4 runs]
CCCCOC(=O)c1ccccc1C(=O)OCCCC,AC50,[1],22.1 µM (active) [middle of 5 runs]
same,AC50,[2],13.4 µM (active) and 15.5 µM (active)
CC(C)Oc1cc(-n2nc(C(C)(C)C)oc2=O)c(Cl)cc1Cl,outcome,[4],inactive
CCOc1cc(Oc2ccc(C(F)(F)F)cc2Cl)ccc1[N+](=O)[O-],outcome,[4],inactive
CNC(=S)S,outcome,[4],inactive
same,outcome,[1],inactive
same,outcome,[2],inactive
CCCC1COC(Cn2cncn2)(c2ccc(Cl)cc2Cl)O1 (stereo not drawn),AC50,[1],17.3 µM (active)
same,AC50,[10],18.1 µM (active)
same,outcome,[5],inactive
same,AC50,[2],12.3 µM (active)
N#Cc1cc(Br)c(O)c(Br)c1,outcome,[3],inactive
COc1ccc(C(c2ccc(OC)cc2)C(Cl)(Cl)Cl)cc1,outcome,[1],inactive
same,outcome,[2],inactive
CCNc1nc(Cl)nc(NCC)n1,AC50,[1],46.2 µM (active)
same,outcome,[2],inactive
C=CCC1=C(C)C(OC(=O)C2C(C=C(C)C)C2(C)C)CC1=O (stereo not drawn),AC50,[3],7.41 µM (active) and 66.1 nM (active)
same,outcome,[1],inactive
same,outcome,[2],inactive
CCON=C(CC)C1=C(O)CC(c2c(C)cc(C)cc2C)CC1=O (stereo not drawn),outcome,[1],inactive
CCOC(=O)C(Cl)Cc1cc(-n2nc(C)n(C(F)F)c2=O)c(F)cc1Cl (stereo not drawn),outcome,[3],inactive
same,AC50,[1],25 µM (active)
same,AC50,[2],16.1 µM (active)
